Measured values reported in PubChem BioAssay AID624330 (Southern Research Specialized Biocontainment Screening …, 2012).
In all, about 340,000 compounds went through this assay and about 2,100 (0.62%) were called active.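 Rule for the calls: active = first-screen hits whose inhibition reached a set limit at any dose in the follow-up dose series; inconclusive = inhibition above the set first-screen limit but never retested; inactive = the rest.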 The list is a sample of the results. Potency and affinity values are given separately.

Molecular target: Rac GTPase-activating protein 1 (Homo sapiens) (UniProt Q9H0H5)
Experiment: blockers of MgcRacGAP-driven Rac1 GTP hydrolysis – biochemical, ADP Hunter fluorescence, primary and confirmatory, confirmation (AID 624330);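 note: fluorescence reports GDP produced by GAP-driven GTP hydrolysis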
Conditions: MgcRacGAP-stimulated Rac1 GTP hydrolysis, at 30 µM, active compounds read high, GST-tagged Rac1 F28L mutant substrate

Rac GTPase-activating protein 1 (Homo sapiens), sequence (Q9H0H5 whole entry, looked up): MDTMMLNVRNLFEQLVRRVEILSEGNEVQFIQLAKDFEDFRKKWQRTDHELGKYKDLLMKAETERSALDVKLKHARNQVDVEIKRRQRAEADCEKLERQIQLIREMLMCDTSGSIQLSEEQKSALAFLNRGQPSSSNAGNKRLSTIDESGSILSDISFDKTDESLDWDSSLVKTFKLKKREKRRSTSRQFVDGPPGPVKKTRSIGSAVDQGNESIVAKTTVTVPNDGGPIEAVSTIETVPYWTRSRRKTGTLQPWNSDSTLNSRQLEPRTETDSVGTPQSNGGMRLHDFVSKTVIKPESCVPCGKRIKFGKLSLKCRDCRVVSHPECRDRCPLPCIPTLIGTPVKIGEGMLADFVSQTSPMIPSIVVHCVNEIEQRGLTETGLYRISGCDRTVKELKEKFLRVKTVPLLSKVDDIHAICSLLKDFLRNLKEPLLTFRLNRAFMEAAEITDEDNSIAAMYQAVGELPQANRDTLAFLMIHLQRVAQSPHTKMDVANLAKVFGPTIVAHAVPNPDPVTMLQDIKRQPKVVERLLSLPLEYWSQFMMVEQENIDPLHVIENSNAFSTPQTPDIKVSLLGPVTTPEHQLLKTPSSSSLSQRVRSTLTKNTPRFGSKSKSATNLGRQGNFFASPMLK

inhibition, inactive:
COC(=O)c1cc(OC)c(OC)cc1NC(=O)CCCCCN1C(=O)CCC1=O 5.93%
COc1ccc(CCC(=O)Nc2ccc(Cn3ccnc3)cc2)cc1 6.46%
Cn1c(CCc2ccccc2)n[nH]c1=S 4.25%
C=CCOCCN(CC)CC 6.71%
CC#CCCCC(=O)Nc1ccccc1C(=O)O 6.9%
CCCn1c(SCCc2ccccc2)nc2c1c(=O)[nH]c(=O)n2C -2.73%
CCN(CC)c1ccc(/C=N/NC(=O)c2ccc(Br)o2)cc1 14.9%
CCOC(=O)c1ccc(NC(=O)COc2ccc(-n3cnnn3)cc2)cc1 11.5%
CCOc1ccc(NC(=O)COc2ccc(-n3cnnn3)cc2)cc1 6.31%
COC(=O)Cc1ccc(NC(=O)c2ccc(Br)o2)cc1 18.8%
COc1cccc(C(=O)NCCS(=O)(=O)N2CCC3(CC2)OCCO3)c1 6.03%
CC(=O)CC(=O)Nc1cccc2c1CCCC2 5.33%
COC(=O)c1ccc(NCc2cc(O)ccc2O)cc1O 27%
COC(=O)c1cc(CNC(=O)c2ccc(O)c(Cl)c2)ccc1OC 2.78%
CNS(=O)(=O)c1ccc(C(=O)NCC(=O)NCC2COc3ccccc3O2)cc1 (stereo not drawn) 3.68%
O=C(Nc1ccccc1N1CCCC1)C1CCN(S(=O)(=O)c2ccccc2)CC1 2.86%
CC(C)OCCCNC(=O)CN1C(=O)/C(=C/c2ccccc2)Sc2ccccc21 -14.8%
Cc1ccc(-c2cc(C(=O)N(C)Cc3cnn(C)c3C)c3cc(Br)ccc3n2)cc1 7.31%
Cc1ccc(S(=O)(=O)Nc2ccc(N=Nc3ccc(O)cc3)cc2)cc1 21.7%
O=C1C(O)=C(O)C(=O)c2ccccc21 -6.63%
O=C1C(Cl)=C(Nc2ccc(O)cc2)C(=O)c2ccccc21 27.1%
Cc1ccc(S(=O)(=O)/N=C2\C=C(NS(=O)(=O)c3ccccc3)C(=O)c3ccccc32)cc1 2.77%
O[C@H]1C[C@H](c2ccccc2)N(Cc2cccs2)C[C@@H]1n1cc(-c2ccc(F)cc2)nn1 7.08%
Cc1[nH]c(=O)[nH]c(=O)c1S(=O)(=O)N1CCCC(C(=O)NCc2ccco2)C1 (stereo not drawn) 4.98%
COc1cc(OC)cc(C(=O)Oc2ccc(/C=N/Nc3nc4ccccc4s3)cc2OC)c1 12.4%
Brc1csc(/C=N/Nc2nc3ccccc3s2)c1 8.54%
COc1cc(/C=N/Nc2nc3ccccc3s2)cc([N+](=O)[O-])c1O 8.67%
Oc1ccccc1C=NNc1nc2ccccc2s1 4.1%
COc1ccc(C=NNc2nc3ccccc3s2)cc1 2.73%
COc1cc(/C=N/Nc2nc3ccccc3s2)ccc1OC(=O)c1ccccc1F 4.55%
COc1ccc(OC)c(C(=O)COC(=O)c2ccc(C)o2)c1 13%
Cc1ccc2c(c1)C1CC(C)(O2)N(c2cccc(C(=O)NC3CCN(Cc4ccccc4)CC3)c2)C(=O)N1 (stereo not drawn) 3.74%
O=C(CSc1ncnc2sc3c(c12)CCCC3)NC1CCS(=O)(=O)C1 (stereo not drawn) 12.7%
CCN(CC(=O)Nc1ccc(S(=O)(=O)N2CCCC2)cc1)Cc1ccccc1 1.79%
Cc1ccc(C)c(-n2cc(CNCCc3cnccn3)c(-c3ccccc3)n2)c1 12.1%
Cc1cc(OC(C)C(=O)NCc2ccccn2)c2c(C)cc(=O)oc2c1 (stereo not drawn) 0.55%
CC(=O)Nc1ccc2ccc3cccc4ccc1c2c34 6.5%
CC(=O)Nc1cccc2ccc(O)cc12 -6.95%
COc1ccc(-c2ncc3ccccn23)cc1 14.9%
Brc1ccc(-c2ncc3ccccn23)cc1 14.6%
Fc1ccc(-c2ncc3ccccn23)cc1 -4.81%
Clc1ccc(-c2ncc3ccccn23)cc1 6.65%
c1ccc(-c2ncc3ccccn23)cc1 12%
COc1cc(OC)cc(-c2ncc3ccccn23)c1 29.5%
CCN(CC)C(=O)[C@H]1CC(CC(=O)NC(C)(C)C)C(=O)N2CCc3c([nH]c4ccccc34)[C@]12C (stereo partly drawn) 6.38%
O=C(Nc1ccon1)Nc1ccc(Cl)cc1Cl 2.26%
Cc1ccc(-c2nc3ncccc3o2)cc1NC(=O)CC(C)C 4.77%
CC(NC(=O)NC1CCCCC1)C(c1cccs1)N1CCN(C)CC1 (stereo not drawn) 1.37%
COc1ccc(CNC(=O)Cn2cc([N+](=O)[O-])nc2C)cc1 2.29%
O=C(CN1C(=O)C2CCCCC2C1=O)N1CCN(c2ncccn2)CC1 (stereo not drawn) 5.06%
O=C(O)CCC(=O)N1CCN(c2ncccn2)CC1 1.98%
COc1ccc2c(C)cc(=O)sc2c1 5.61%
O=C(Nc1cccc(NC(=O)c2ccccc2)n1)c1ccccc1 8.99%
Cc1cc(NC(=O)CN2CCCC(C)C2)no1 (stereo not drawn) 20.7%
CCN1CCN(CC(=O)Nc2cc(C)on2)CC1 29.4%
CC1CCN(CC(=O)Nc2ccc(S(=O)(=O)N3CCC(C)CC3)cc2)CC1 23%
O=C(CN1CCCCC1)Nc1ccc(S(=O)(=O)NC2CCCCC2)cc1 5.84%
Cc1cc(NC(=O)CN2CCCCCCC2)no1 18%
Cc1cc(NC(=O)CN2CCCCC2)no1 22.2%
COc1ccc(S(=O)(=O)N2CCOCC2)cc1C(=O)N(C)CCOc1ccc(Cl)cc1 6.35%
O=C1C2C3C=CC(O3)C2C(=O)N1Cc1ccncc1 (stereo not drawn) 1.25%
CN(CC1COc2ccccc2O1)C(=O)c1ccc(Cl)c(S(=O)(=O)N2CCCCCC2)c1 (stereo not drawn) 7.88%
COc1ccc(-c2csc(Nc3ccc(S(=O)(=O)Nc4cc(C)on4)cc3)n2)cc1 11.9%
CC(=O)Nc1ccc(Nc2nc(-c3cc4ccccc4oc3=O)cs2)cc1 4.39%
COc1ccc(-c2csc(Nc3ccc(S(N)(=O)=O)cc3)n2)cc1 15.2%
Oc1ccc(-c2csc(Nc3ccc4c(c3)OCO4)n2)c(O)c1 10.8%
Nc1ccc(Nc2nc(-c3cc4ccccc4oc3=O)cs2)cc1 47.4%
Cc1cc(NS(=O)(=O)c2ccc(Nc3nc(-c4ccc(C)c(C)c4)cs3)cc2)no1 12.2%
NS(=O)(=O)c1ccc(Nc2nc(-c3ccc4ccccc4c3)cs2)cc1 -0.69%
CC(=O)Nc1ccc(-c2csc(Nc3ccc(S(N)(=O)=O)cc3)n2)cc1 -2.9%
Cc1cc(=O)[nH]c(N/N=C/c2c(C)nn(-c3ccccc3)c2Cl)n1 0.59%
CN=c1scc(-c2ccc(Cl)cc2)n1C 3.57%
CC(C(=O)OCC(=O)N1CCCCC1)N1C(=O)c2ccccc2C1=O (stereo not drawn) 2.6%
CC1CCN(S(=O)(=O)c2cn(CC(=O)N3CCN(C)CC3)c(=O)c3ccccc23)CC1 -14%
O=C(CSc1ccc(-c2cccc([N+](=O)[O-])c2)nn1)N1CCCCC1 9.68%
CC(C)(C)S(=O)(=O)N1C[C@H]2CC/C=C\C/C(c3ccccc3)=C\2[C@@H]1CCO 2.11%
CC(C)c1ccc(NC(=O)COC(=O)C2CCCCC2)cc1 1.49%
O=C(NC1CCN(C(=O)N2c3ccccc3Sc3ccccc32)CC1)c1ccco1 1.56%
O=C(NC1CCN(C(=O)N2c3ccccc3Sc3ccccc32)CC1)c1ccccc1Cl 23.6%
CC1C(=O)C(C)C(c2cc(Cl)ccc2O)NC1c1cc(Cl)ccc1O (stereo not drawn) 6.05%
CCC[C@H]1CN(c2ccccc2)C(=O)[C@@H]1CC(=O)Nc1ccc(Br)cc1 13.1%
COC(=O)CSc1nnc2n(-c3ccc(OC)cc3)c(=O)c3c4c(sc3n12)CCCCC4 7.39%
CCSc1nnc2n(-c3ccc(OC)cc3)c(=O)c3c4c(sc3n12)CCCC4 -3.51%
COc1ccccc1-n1c(=O)c2c3c(sc2n2c(SC(C)C)nnc12)CCC3 14.9%
COc1ccccc1-n1c(=O)c2c3c(sc2n2c(SC)nnc12)CCC3 11.3%
O=C(OCC(=O)N1CCc2ccccc21)c1ccncc1 3.21%
CCC(CC)CN1CCC(CN2CCNC(=O)C2=O)CC1 0.28%
COc1ccc(NC(=O)c2cc3cc(OC)ccc3oc2=O)cc1 7.32%
CC(=O)Nc1ccc(OC(=O)c2cc3cc(Br)ccc3oc2=O)cc1 10.4%
O=C(Oc1ccccc1)c1cc2ccccc2oc1=O -4.44%
COc1cccc2cc(C(C)=O)c(=O)oc12 -3.65%
CCOc1ccccc1OC(=O)c1cc2ccccc2oc1=O 9.21%
COc1ccc(NC(=O)c2cc3ccccc3oc2=O)cc1 20.1%
COc1cc(C(C)=O)ccc1OC(=O)c1cc2cccc(OC)c2oc1=O 2.6%
COc1cccc2cc(C(=O)Oc3ccccc3)c(=O)oc12 15.6%
CCN(CC)S(=O)(=O)c1ccc(C(=O)Oc2cc(C)[nH]c(=O)c2[N+](=O)[O-])cc1 0.7%
CCc1cccc(NS(=O)(=O)c2c(C)nc3scc(C)n3c2=O)c1 1.2%
C[C@@H]1CN([C@H](C)CO)C(=O)c2cc(NC(=O)Nc3ccc(F)cc3)ccc2O[C@@H](C)CCCCO[C@H]1CN(C)Cc1ccc(C(=O)O)cc1 10.2%
